PME-1 inh: blocks human protein phosphatase methylesterase 1; Q9Y570; recombinant PME-1, FP-Rh probe fluorescence polarization; inhibition, % at 5.9 µM; 0.53% of 320,000 active;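 active = inhibition above the campaign mean of all compounds plus 3 SD, cut at about 26% in these data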;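 note: competitive labeling of PME-1 active site by serine hydrolase directed probe; 0% = PME-1 with DMSO and 100% = wells lacking PME-1 enzyme; inhibitors block probe labeling so polarization falls and inhibition rises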
LYPLA2 inh: LYPLA2 (human) inhibition in PME1 counter-screen | O95372 | recombinant LYPLA2, FP-Rh probe fluorescence polarization | inhibition, % at 5.9 µM | 0.38% of 320,000 active;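 active = inhibition above the screen-wide mean plus 3 SD, limit set per campaign, cut at about 26% in these data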;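 note: 0% = LYPLA2 with DMSO and 100% = wells lacking LYPLA2 enzyme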
LYPLA1 counter: counter-screen for PME1 inhibitors: inhibitors of human LYPLA1 | O75608 | recombinant LYPLA1, FP-Rh probe fluorescence polarization | inhibition, % at 5.9 µM | 0.16% of 320,000 active;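 active = inhibition above the mean of all tested compounds plus 3 SD, set per campaign, cut at about 14% in these data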;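 note: inhibitors block serine hydrolase probe labeling of LYPLA1 so polarization falls; 0% = enzyme with DMSO and 100% = wells lacking LYPLA1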
PREPL inh: inhibits the human prolyl oligopeptidase-like enzyme; Q4J6C6; recombinant PREPL, fluorescence polarization activity-based probe; inhibition, % at 5.96 µM; 0.68% of 320,000 active; AID 2751; in the data active = inhibition above about 43%;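 note: 0% = enzyme with DMSO and 100% = wells lacking enzyme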
Fam108B counter: counter-screen for RBBP9 inhibitors: inhibitors of mouse Fam108B | recombinant Fam108B, FP-Rh probe fluorescence polarization | inhibition, % at 9.51 µM | 0.33% of 300,000 active;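 active = inhibition above the screen mean inhibition plus 3 SD, computed separately per campaign, cut at about 18% in these data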;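 note: inhibitors lower polarization as less probe binds the enzyme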
GSTO1 inh: counter-screen for RBBP9 inhibitors: inhibitors of human GSTO1; recombinant GSTO1, activity-based probe fluorescence polarization; inhibition, % at 5.96 µM; 1.1% of 300,000 active; AID 1974;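 active = inhibition above the campaign mean inhibition plus 3 SD, cut at about 35% in these data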;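 note: 0% = GSTO1-1 with DMSO and 100% = wells lacking GSTO1-1 enzyme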
* marks the source's active call; other numbers are inactive results; . = no result given. Only some compounds are listed: those with a hit (about 2% of all), similar ones and a draw of the others.

SMILES | PME-1 inh | LYPLA2 inh | LYPLA1 counter | PREPL inh | Fam108B counter | GSTO1 inh
CCCCCn1c(NC(=O)c2ccco2)c(C(=O)OCC)c2nc3ccccc3nc21 | 4 | -4 | -5 | 3 | 2 | 74*
Cc1ccccc1NP(=O)(Oc1ccccc1F)Oc1ccccc1F | 39* | -2 | -4 | 1 | 0 | -2
COC1=CC(=O)O[C@@H](/C=C/c2ccccc2)C1 | -1 | 3 | 1 | -6 | -7 | 0
CCC(CO)NC(=O)C1C=C2c3cccc4[nH]cc(c34)CC2N(C)C1 (stereo not given) | 1 | -8 | -2 | 31 | 1 | 11
COCCOC(=O)c1c(N)n(Cc2ccco2)c2nc3ccccc3nc12 | -7 | -12 | -4 | 6 | 5 | 21
O=C1Nc2cc(C(=O)N3CCC4(CC3)OCCO4)ccc2NC1CSCc1cccc(F)c1 (stereo not given) | -7 | 8 | 2 | 18 | 0 | -17
COCCNC(=O)c1c(NC(=O)c2ccc(Br)o2)n(Cc2ccccc2)c2nc3ccccc3nc12 | 19 | -10 | -2 | 0 | 10 | 77*
O=P(Nc1ccccc1)(Oc1ccccc1)Oc1ccccc1 | -2 | -1 | -3 | 11 | -3 | 0
CC(=O)c1ccc2c(c1)C1C(Cl)C(Sc3ccccc3[N+](=O)[O-])CC1C(c1ccccc1[N+](=O)[O-])N2 (stereo not given) | 86* | -13 | -16 | -19 | 1 | -8
c1ccc(OCC2CO2)cc1 (stereo not given) | -3 | 2 | -5 | 1 | . | .
COC(=O)C(O)(c1ccc(N=Cc2ccccc2O)c(C)c1)C(F)(F)F (stereo not given) | 2 | 3 | 1 | 10 | -3 | -7
CN1/C(=C\C=Nc2ccccc2)C(C)(C)c2ccccc21 | -18 | -18 | -6 | -54 | -14 | -9
COC(=O)C1=C(c2cccc(OCc3ccccc3)c2)C[C@@H]2CC[C@H]1N2C(=O)NCc1cc(C)oc1C(F)(F)F | -7 | 5 | 0 | 12 | . | .
CC/C(CC(c1ccccc1)c1c(O)c2ccccc2oc1=O)=N\NC(N)=S (stereo not given) | -4 | -5 | -2 | -3 | 1 | -7
C[C@]12CC[C@H](O)C[C@H]1CC[C@@H]1[C@@H]2C[C@@H](O)[C@]2(C)[C@@H](C3=CC(=O)OC3)CC[C@]12O | 0 | 0 | -3 | -2 | 7 | -2
O=C1NC(=S)N(c2ccc(F)cc2)C(=O)/C1=C/c1ccco1 | -17 | 7 | -11 | 17 | 52* | 3
O=P(CCl)(Nc1ccccc1)C(Cl)(Cl)Cl (stereo not given) | 30* | 5 | 2 | 0 | 4 | -3
C=CCn1c(O)c(C(C)=NCCC(c2ccccc2)c2ccccc2)c(=O)[nH]c1=O | 2 | 1 | 0 | 2 | 2 | 3
COc1ccc2[nH]cc(CCN)c2c1 | -8 | 6 | 0 | 14 | -4 | 2
CCN(CC)S(=O)(=O)c1cc(NC(=O)C(C)N2CC=C(c3ccccc3)CC2)ccc1C (stereo not given) | 47* | -13 | -6 | 15 | -13 | -6
CN1C(=O)C(Cc2ccc3c(c2)OCO3)C(=O)N(C)C1=O | 6 | 7 | 4 | 7 | 1 | 41*
Nc1c(C(=O)NC2CCCC2)c2nc3ccccc3nc2n1CC1CCCO1 (stereo not given) | 13 | -7 | -4 | 11 | 4 | 66*
COC(=O)C1=C(c2cccc(OCc3ccccc3)c2)C[C@@H]2CC[C@H]1N2C(=O)NCCc1ccc(F)cc1 | -3 | -5 | -2 | 36 | . | .
O=C(CN1CC=C(c2ccccc2)CC1)NC(=O)NCc1ccco1 | -4 | 0 | 0 | 5 | -2 | 2
O=P(Oc1ccccc1)(Oc1ccccc1)C(O)c1ccc(Cl)cc1 (stereo not given) | 47* | 4 | 1 | 3 | 1 | 8
SMILES | PME-1 inh | LYPLA2 inh | LYPLA1 counter | PREPL inh | Fam108B counter | GSTO1 inh
C[C@]12CCC3=C4CCC(=O)C=C4CC[C@H]3C1CC[C@@H]2O (stereo not given in full) | 2 | 1 | -2 | 4 | -1 | 4
C=CCN1CC[C@@]2(C)c3cc(O)ccc3CC1[C@@H]2C | 1 | -1 | -4 | 5 | 1 | 2
COc1ccc(C(O)P(=O)(Oc2ccccc2)Oc2ccccc2)cc1 (stereo not given) | 38* | -6 | 2 | 13 | 3 | 21
C=CCN1CC[C@]23c4c5ccc(O)c4OC2C(O)C=CC3[C@H]1C5 (stereo not given in full) | . | . | . | -7 | . | .
C[C@]12CC[C@H]3[C@@H](CCC4=CC(=O)CC[C@@H]43)[C@@H]1CC[C@@H]2O | . | . | . | -3 | . | .
CN1/C(=C\C=C\C2=[N+](C)c3ccc4ccccc4c3C2(C)C)C(C)(C)c2ccccc21 | 179* | -329 | -121 | -233 | -225 | -124
Cc1cc(Br)c(NC(=O)CN2CC=C(c3ccccc3)CC2)c(Br)c1 | 31* | -5 | -1 | -8 | 0 | -29
C/C(CC(c1ccccc1)c1c(O)c2ccccc2oc1=O)=N\Nc1ccc([N+](=O)[O-])cc1[N+](=O)[O-] (stereo not given) | 5 | 5 | 3 | 30 | 6 | 37*
c1cncc(C2Nc3cccc4cccc(c34)N2)c1 | 11 | -10 | -14 | 22 | 17 | 64*
N/C(=N\[N+](=O)[O-])N1CCN(C(=O)Oc2ccccc2)CC1 | 6 | 4 | -1 | 5 | -2 | 1
O=C(O)C1Cc2ccccc2N2CCCC12 (stereo not given) | 1 | 1 | -1 | 25 | 1 | 21
CCN(CCO)c1ccc(N=Cc2c(O)n(C)c(=S)[nH]c2=O)cc1 | 2 | 6 | 0 | 21 | -3 | 48*
CC[C@H](C)/C=C(C)/C=C/C1=CC2=C(Cl)C(=O)[C@@](C)(OC(C)=O)C(=O)C2=CO1 | 1 | 10 | 1 | 42 | 12 | 36*
Cn1c(O)c(C2=NNC(c3ccc(Cl)cc3)C2)c(=O)n(C)c1=O (stereo not given) | 5 | 3 | 3 | 18 | -2 | 3
CCC(=O)Nc1ccccc1 | -1 | -2 | -1 | 1 | -3 | -9
O=C1CN(C(=O)COC(=O)Cc2ccccc2)c2ccccc2N1 | 0 | 6 | 0 | -9 | 0 | 35*
NP(=O)(Oc1ccc(Cl)cc1)Oc1ccc(Cl)cc1 | 71* | -3 | -5 | -3 | -1 | 21
COc1ccc(-n2c(/C=C/c3ccc(O)c(O)c3)nc3ccccc3c2=O)cc1 | 34* | -13 | -13 | 33 | 9 | 26
Cc1oc(-c2ccccc2)nc1CN1C(=O)CN=C(c2ccccc2)c2ccccc21 | 32* | -3 | 4 | 30 | 1 | -1

Source: PubChem (The Scripps Research Institute Molecular Screening Center)
